# How the values were obtained:
# Test in all cases: DAPPL (digital affinity profiling via proximity ligation, sequencing); 10 mM Tris-HCl pH 7.5, 50 mM NaCl, 1 mM DTT, 4% glycerol, room temperature, 30 min; GST-TFs on glutathione beads, 16-mer random dsDNA library, 0.1% formaldehyde crosslink after washing; high values mean tight binding
# Conditions in all cases: protein: recombinant; tags: N-terminal GST; dsDNA, one strand shown
# FLI1 = biological target: T1, FLI1 (Homo sapiens, UniProt Q01543 1-452)
# T1 sequence: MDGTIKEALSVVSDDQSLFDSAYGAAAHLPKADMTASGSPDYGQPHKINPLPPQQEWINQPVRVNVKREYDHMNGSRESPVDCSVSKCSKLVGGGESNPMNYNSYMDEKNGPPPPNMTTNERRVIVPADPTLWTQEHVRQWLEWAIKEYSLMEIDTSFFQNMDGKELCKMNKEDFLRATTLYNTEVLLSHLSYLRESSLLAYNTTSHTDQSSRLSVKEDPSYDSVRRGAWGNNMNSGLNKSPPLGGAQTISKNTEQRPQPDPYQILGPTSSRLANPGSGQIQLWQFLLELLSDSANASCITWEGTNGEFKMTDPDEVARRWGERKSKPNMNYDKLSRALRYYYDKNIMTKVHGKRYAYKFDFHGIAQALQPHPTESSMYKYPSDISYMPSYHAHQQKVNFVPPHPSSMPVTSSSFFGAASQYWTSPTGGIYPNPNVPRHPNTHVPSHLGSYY
# How it was run: (§1)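 Binding signal is each hexamer's read frequency for a factor divided by its frequency in the tag-only sample. The factors were GST-fused human transcription factors from yeast, captured on glutathione beads, DNA-barcoded and pooled with that sample. Pools were incubated with 200 nmole of a random double-stranded 16-mer DNA library in Tris/NaCl/DTT/glycerol buffer at room temperature for 30 min, then washed, crosslinked with 0.1% formaldehyde, proximity-ligated with BsaI/T4 ligase (1 h, 37 °C), PCR-amplified and sequenced on an Illumina NextSeq500.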
# ELK1 = biological target: T2, ELK1 (Homo sapiens, UniProt P19419 1-428)
# T2 sequence: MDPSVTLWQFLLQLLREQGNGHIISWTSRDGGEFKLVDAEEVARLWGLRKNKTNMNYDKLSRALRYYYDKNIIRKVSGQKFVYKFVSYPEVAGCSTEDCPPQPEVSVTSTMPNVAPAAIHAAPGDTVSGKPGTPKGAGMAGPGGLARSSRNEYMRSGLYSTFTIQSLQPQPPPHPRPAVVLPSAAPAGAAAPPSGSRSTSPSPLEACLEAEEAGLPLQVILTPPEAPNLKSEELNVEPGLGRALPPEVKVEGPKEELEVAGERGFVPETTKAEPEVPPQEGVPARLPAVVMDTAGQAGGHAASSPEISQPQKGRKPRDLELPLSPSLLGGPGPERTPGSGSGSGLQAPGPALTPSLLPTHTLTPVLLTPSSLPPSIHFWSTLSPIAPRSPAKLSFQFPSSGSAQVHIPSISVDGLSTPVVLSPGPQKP
# How it was run: as §1
# GABPA = biological target: T3, GABPA (Homo sapiens, UniProt Q06546 1-454)
# T3 sequence: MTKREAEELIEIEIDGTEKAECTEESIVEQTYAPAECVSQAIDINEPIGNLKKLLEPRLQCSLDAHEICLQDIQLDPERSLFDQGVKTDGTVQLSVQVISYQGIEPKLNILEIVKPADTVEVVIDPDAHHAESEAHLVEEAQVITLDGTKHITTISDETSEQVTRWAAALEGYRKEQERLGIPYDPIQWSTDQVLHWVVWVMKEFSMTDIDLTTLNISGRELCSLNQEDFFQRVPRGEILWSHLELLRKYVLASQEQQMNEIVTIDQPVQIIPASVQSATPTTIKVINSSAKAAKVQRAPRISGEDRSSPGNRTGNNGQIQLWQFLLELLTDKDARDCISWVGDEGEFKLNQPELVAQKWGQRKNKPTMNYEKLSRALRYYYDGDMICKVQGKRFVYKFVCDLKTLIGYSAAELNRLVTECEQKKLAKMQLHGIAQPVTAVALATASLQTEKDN
# How it was run: as §1
# ERG = biological target: T4, ERG (Homo sapiens, UniProt P11308 1-479)
# T4 sequence: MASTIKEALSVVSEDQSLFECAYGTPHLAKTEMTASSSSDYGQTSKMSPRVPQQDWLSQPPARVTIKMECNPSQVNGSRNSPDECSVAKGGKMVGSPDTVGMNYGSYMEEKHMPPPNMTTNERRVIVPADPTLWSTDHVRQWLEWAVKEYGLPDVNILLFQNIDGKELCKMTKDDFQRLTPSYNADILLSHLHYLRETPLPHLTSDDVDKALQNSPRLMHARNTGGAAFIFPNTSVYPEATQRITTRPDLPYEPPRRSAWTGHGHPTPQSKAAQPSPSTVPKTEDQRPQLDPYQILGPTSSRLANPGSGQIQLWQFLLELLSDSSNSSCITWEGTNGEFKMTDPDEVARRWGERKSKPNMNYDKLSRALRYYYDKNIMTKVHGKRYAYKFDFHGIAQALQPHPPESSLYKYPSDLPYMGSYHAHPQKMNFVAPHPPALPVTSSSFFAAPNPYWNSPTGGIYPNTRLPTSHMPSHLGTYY
# How it was run: as §1
# ELF1 = ELF1 (Homo sapiens, UniProt P32519 1-619)
# Chain of ELF1 (P32519 whole entry): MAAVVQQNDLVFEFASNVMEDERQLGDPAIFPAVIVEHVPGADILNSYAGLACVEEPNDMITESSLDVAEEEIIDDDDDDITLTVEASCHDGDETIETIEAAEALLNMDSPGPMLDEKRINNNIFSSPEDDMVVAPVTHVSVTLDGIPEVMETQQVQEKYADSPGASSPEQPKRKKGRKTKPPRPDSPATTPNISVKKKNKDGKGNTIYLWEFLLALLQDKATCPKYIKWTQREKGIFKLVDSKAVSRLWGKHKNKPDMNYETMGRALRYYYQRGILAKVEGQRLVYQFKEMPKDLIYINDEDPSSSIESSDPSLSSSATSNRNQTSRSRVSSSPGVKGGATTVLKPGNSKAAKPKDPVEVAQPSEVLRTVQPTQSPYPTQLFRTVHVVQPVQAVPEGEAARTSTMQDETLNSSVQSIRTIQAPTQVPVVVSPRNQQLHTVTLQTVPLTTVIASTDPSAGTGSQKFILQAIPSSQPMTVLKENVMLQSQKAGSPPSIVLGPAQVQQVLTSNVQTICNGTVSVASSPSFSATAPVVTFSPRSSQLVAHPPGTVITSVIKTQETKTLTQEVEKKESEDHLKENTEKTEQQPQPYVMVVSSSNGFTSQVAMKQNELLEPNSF
# How it was run: as §1
# EHF = biological target: T5, EHF (Homo sapiens, UniProt Q9NZC4 1-300)
# T5 sequence: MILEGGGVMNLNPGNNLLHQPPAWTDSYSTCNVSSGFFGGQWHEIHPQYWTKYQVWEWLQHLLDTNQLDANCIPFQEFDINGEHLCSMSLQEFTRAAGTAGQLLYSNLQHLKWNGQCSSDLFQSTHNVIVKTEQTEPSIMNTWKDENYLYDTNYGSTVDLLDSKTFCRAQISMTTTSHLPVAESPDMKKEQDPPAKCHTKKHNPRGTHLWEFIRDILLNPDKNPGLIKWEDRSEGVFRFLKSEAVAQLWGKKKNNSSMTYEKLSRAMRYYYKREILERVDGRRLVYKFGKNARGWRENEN
# How it was run: as §1
# SPI1 = SPI1 (Homo sapiens, UniProt P17947 1-270)
# How it was run: as §1
# SPIB = SPIB (Homo sapiens, UniProt Q01892 1-262)
# Chain of SPIB (Q01892 whole entry): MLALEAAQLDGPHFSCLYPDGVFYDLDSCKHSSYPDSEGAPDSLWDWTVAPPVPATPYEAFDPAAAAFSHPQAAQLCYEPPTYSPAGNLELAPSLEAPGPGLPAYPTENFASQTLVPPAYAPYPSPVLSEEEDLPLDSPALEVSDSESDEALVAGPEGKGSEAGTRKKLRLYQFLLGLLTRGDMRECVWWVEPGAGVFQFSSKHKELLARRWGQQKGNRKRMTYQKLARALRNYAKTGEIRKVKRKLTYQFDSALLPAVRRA
# How it was run: as §1
# ELK3 = biological target: T6, ELK3 (Homo sapiens, UniProt P41970 1-407)
# T6 sequence: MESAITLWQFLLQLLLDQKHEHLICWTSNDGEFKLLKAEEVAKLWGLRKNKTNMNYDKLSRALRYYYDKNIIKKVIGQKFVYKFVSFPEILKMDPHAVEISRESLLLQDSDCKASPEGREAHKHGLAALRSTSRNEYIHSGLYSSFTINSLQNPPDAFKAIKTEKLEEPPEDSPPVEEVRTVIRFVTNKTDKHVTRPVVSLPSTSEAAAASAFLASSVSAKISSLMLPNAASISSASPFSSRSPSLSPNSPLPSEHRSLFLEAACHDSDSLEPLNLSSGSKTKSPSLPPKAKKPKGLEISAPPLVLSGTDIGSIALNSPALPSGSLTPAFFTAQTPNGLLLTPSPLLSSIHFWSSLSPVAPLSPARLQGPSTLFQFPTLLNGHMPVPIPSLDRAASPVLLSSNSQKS
# How it was run: as §1
sequence,measurement,setting,value
TGTCTA,binding signal,FLI1,"1.2 fold enrichment (6-mer frequency, TF over GST control)"
same,binding signal,ELK1,"1.15 fold enrichment (6-mer frequency, TF over GST control)"
same,binding signal,GABPA,"1.12 fold enrichment (6-mer frequency, TF over GST control)"
same,binding signal,ERG,"1.17 fold enrichment (6-mer frequency, TF over GST control)"
same,binding signal,ELF1,"1.15 fold enrichment (6-mer frequency, TF over GST control)"
same,binding signal,EHF,"1.12 fold enrichment (6-mer frequency, TF over GST control)"
same,binding signal,SPI1,"1.09 fold enrichment (6-mer frequency, TF over GST control)"
same,binding signal,SPIB,"1.02 fold enrichment (6-mer frequency, TF over GST control)"
same,binding signal,ELK3,"1.36 fold enrichment (6-mer frequency, TF over GST control)"

# Source: publication PMC7862700, “An all-to-all approach to the identification of sequence-specific readers for epigenetic DNA modifications on cytosine”
